# Source: PubChem BioAssay (NCATS)
# Results filed as inconclusive are left out. A call without a number means that no potency is given here. Active and inactive are the calls of the source. The call rests on the fitted dose curve; in most records, active means well fitted curve in the direction sought with a large enough effect; inconclusive means small, poorly fitted or top-dose-only effect, or another doubt; inactive means no such curve, though single readings can be large; an effect the other way counts as inactive or inconclusive.
# Test: qHTS for Inflammasome Signaling Inhibitors: IL-1-beta AlphaLISA screen against the NCATS CANVASS Library (AID 1347379);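 further: human THP-1 cells primed with LPS then triggered with ATP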;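 on potency: secreted IL-1B measured as AlphaLISA emission at 615 nm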
# Settings: THP-1 LPS/ATP, IL-1B AlphaLISA secretion, 16 h; series mostly up to 57.5 µM
# Procedure, shortened: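 Secreted IL-1B from human THP-1 cells quantified by AlphaLISA 16 hr after compound addition (final up to 57.5 uM). A 1 hr compound pretreatment preceded inflammasome activation with 250 ng/mL LPS plus 1.25 mM ATP (final).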
# Potency means the concentration at half of the fitted maximal effect.
row,Structure (SMILES),Potency
1,CN1C(=O)C(=O)N2C(=C[C@]3(c4c[nH]c5ccccc45)c4ccccc4N[C@H]23)C1=O,inactive
2,COC1C(C)OC(OCC23C[C@@H]4[C@H](C)CC[C@H]4C4(C=O)CC2C=C(C(C)C)C34C(=O)O)[C@@H](O)[C@H]1O (stereo not given in full),inactive
3,CN1CC[C@@]2([C@@]34CCN(C)[C@@H]3Nc3ccccc34)c3ccccc3N[C@@H]12,inactive
4,COc1ccc(-c2oc3cc(OC)cc(OC)c3c(=O)c2O)cc1,inactive
5,C=C(Cl)[C@](Cl)(CBr)CC[C@@H](Br)C(C)(C)Cl,4.85 µM (active)
6,C=C(C)C(=O)O[C@H]1C[C@@]2(C)OC(=CC2=O)/C(C)=C\[C@H]2OC(=O)C(=C)[C@H]12,1.37 µM (active)
7,C=C[C@]1(C)CC[C@@H]([C@H](C)C(=O)CC=C(C)C)O1,inactive
8,CC[C@@H]1C[C@@]2(CC)OC(=O)[C@@]3(CC)[C@H](CC)[C@@H]1[C@@H]23,inactive
9,COC(=O)c1cccc2oc(-c3cccc4oc(-c5c(C)cccc5O)nc34)nc12,inactive
10,C[C@@]12CCC[C@@](C)(C(=O)OP(=O)(O)OC[C@H]3O[C@@H](n4cnc5c(N)ncnc54)[C@H](O)[C@@H]3O)[C@H]1C[C@@H](O)[C@@]13C[C@@H](CC[C@@H]21)[C@](C)(O)C3,inactive
11,CCC(C)=C1OC(=O)[C@H](C)[C@H](O)[C@H](Cc2cccnc2)NC(=O)C(NC(=O)c2ncccc2O)C(C)OC1=O (stereo not given in full),inactive
12,C[C@@]12CCC[C@@](C)(C(=O)O)[C@H]1CC[C@@]13C[C@@H](CC[C@H]12)[C@](C)(O)C3,inactive
13,O=C1OC(CCO)c2cccc(O)c21 (stereo not given),inactive
14,C/C(=C\[C@@H](C)CC/C=C/CC/C=C/C(=O)O)[C@@H](O)[C@H](C)C(=O)CCCC1CC(=O)NC(=O)C1,inactive
15,CO[C@@H](C[C@@H](C)[C@@H](O)/C=C/C=C/CNC(=O)C(C)(C)[C@H](O)\C(C)=C/C=C\C=C\Cc1cnco1)[C@]1(O)[C@@H](C)C(=O)N(C)[C@@]12COC2=O,inactive
16,O=C1CC(c2ccc(O)cc2)Oc2cc(O)ccc21 (stereo not given),inactive
17,C[C@@]12CCC[C@@](C)(C(=O)O)[C@H]1C[C@@H](O)[C@@]13C[C@@H](CC[C@@H]21)[C@](C)(O)C3,inactive
18,O=Cc1ccc2n1C[C@]1(OC2)O[C@H](CO)[C@@H](O)[C@@H]1O,inactive
19,C=C[C@@]1(C)CC[C@@H]([C@H](C)C(C)=O)O1,inactive
20,C/C=C(/CO)C(=O)O[C@@H]1[C@H](O)[C@@H](C(=O)OC)O[C@@H]2C[C@H]3OC(n4cnc5c(N)ncnc54)[C@H](OC)[C@H]3O[C@@]12O (stereo not given in full),inactive
21,C=C1[C@@]2(C)CC3C4(C)CCC(O)C(C)(C)C4CCC3(C)[C@]1(C(=O)OC)C(=O)C(C)(O)C2=O (stereo not given in full),inactive
22,CC(C)=CCC[C@]1(C)[C@H]2CC(=O)[C@@]3(CO3)[C@@H]1C2,inactive
23,COc1ccc([C@@H]2c3cc4c(cc3C(=O)C(C)C2C)OCO4)cc1OC (stereo not given in full),inactive
24,CC1(C)CC[C@]2(CO)CC[C@]3(C)C(=CCC4[C@@]5(C)CC[C@H](O)C(C)(C)C5CC[C@]43C)C2C1 (stereo not given in full),inactive

# Test: qHTS for Antimalaria activity screened against the NCATS CANVASS Library (AID 1347380); further: nearly all actives have a fitted effect of over 40% in size
# Settings: P. falciparum Dd2 growth, SYBR Green fluorescence, 72 h; series mostly up to 28.7 µM
# Procedure, shortened: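 Compounds are titrated over 11 concentrations onto Dd2 parasite cultures (0.3% parasitemia, 2.5% hematocrit). Growth over 72 h at 37C in low oxygen is measured as SYBR Green DNA fluorescence after lysis.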
row,Structure (SMILES),Potency
1,CC(=O)N[C@H](C)c1nc(/C=C/C=C/C(=O)CC2CC(=O)CC[C@]2(C)O)cs1 (stereo not given in full),inactive
2,CN1CC[C@]23c4ccccc4N[C@H]1[C@]21CCN(C)[C@H]3Nc2ccccc21,inactive
3,O=C1CC(c2ccc(O)cc2)Oc2ccccc21 (stereo not given),inactive
4,COc1c(O)cc(O)c2c(=O)cc(-c3ccccc3)oc12,inactive
5,COC1C(C)OC(OCC23C[C@@H]4[C@H](C)CC[C@H]4C4(C=O)CC2C=C(C(C)C)C34C(=O)O)[C@@H](O)[C@H]1O (stereo not given in full),inactive
6,CN1CC[C@@]2([C@@]34CCN(C)[C@@H]3Nc3ccccc34)c3ccccc3N[C@@H]12,211 nM (active)
7,C=C(C)C(=O)O[C@H]1C[C@@]2(C)OC(=CC2=O)/C(C)=C\[C@H]2OC(=O)C(=C)[C@H]12,265 nM (active)
8,C=C[C@]1(C)CC[C@@H]([C@H](C)C(=O)CC=C(C)C)O1,inactive
9,C[C@@]12CCC[C@@](C)(C(=O)OP(=O)(O)OC[C@H]3O[C@@H](n4cnc5c(N)ncnc54)[C@H](O)[C@@H]3O)[C@H]1C[C@@H](O)[C@@]13C[C@@H](CC[C@@H]21)[C@](C)(O)C3,inactive
10,CCC(C)=C1OC(=O)[C@H](C)[C@H](O)[C@H](Cc2cccnc2)NC(=O)C(NC(=O)c2ncccc2O)C(C)OC1=O (stereo not given in full),inactive
11,C[C@@]12CCC[C@@](C)(C(=O)O)[C@H]1CC[C@@]13C[C@@H](CC[C@H]12)[C@](C)(O)C3,inactive
12,O=C1OC(CCO)c2cccc(O)c21 (stereo not given),inactive
13,C=C1C[C@]23C=CC(=O)[C@@](C)(CCCC(C)C(=O)N[C@@H](CO)C(=O)O)[C@@H]2C[C@@H]1CC3 (stereo not given in full),inactive
14,C/C(=C\[C@@H](C)CC/C=C/CC/C=C/C(=O)O)[C@@H](O)[C@H](C)C(=O)CCCC1CC(=O)NC(=O)C1,inactive
15,O=C1CC(c2ccc(O)cc2)Oc2cc(O)ccc21 (stereo not given),inactive
16,CN1CC[C@@]23c4ccccc4N[C@@H]1[C@@]21CCN(C)[C@@H]3Nc2ccccc21,7.5 nM (active)
17,C[C@@]12CCC[C@@](C)(C(=O)O)[C@H]1C[C@@H](O)[C@@]13C[C@@H](CC[C@@H]21)[C@](C)(O)C3,inactive
18,C/C=C(/CO)C(=O)O[C@@H]1[C@H](O)[C@@H](C(=O)OC)O[C@@H]2C[C@H]3OC(n4cnc5c(N)ncnc54)[C@H](OC)[C@H]3O[C@@]12O (stereo not given in full),inactive
19,C/C=C/[C@H]1[C@H]2C(=O)c3c(O)c(C)c(O)c(C)c3[C@]1(C(=O)O)C(=O)C=C2C,inactive
20,C[C@@]12C[C@@H](C[C@@H]3C(=O)O[C@@H](c4ccoc4)[C@H](OC(=O)c4ccccc4)[C@@H]31)OC2=O,inactive
21,C=C1[C@@]2(C)CC3C4(C)CCC(O)C(C)(C)C4CCC3(C)[C@]1(C(=O)OC)C(=O)C(C)(O)C2=O (stereo not given in full),inactive
